The values that follow come from ChEMBL document CHEMBL3433997, “St. Jude Leishmania screening dataset” (2016).

Holding throughout (format): functional
Test [1] has as its target Solute carrier family 2, facilitated glucose transporter member 1 (Homo sapiens) (UniProt P11166). As to the kind of experiment: ST_JUDE_LEISH: Cytotoxicity at 2uM final concentration against transgenic Leishmania Mexicana promastigotes LmGLUT1 that are glucose transport deficient and complemented with the human glucose transporter GLUT1. Activity is measured by DNA content using SYBR green in vitro.

Test [2] concerns the target Hexose transporter 1 (Plasmodium falciparum) (UniProt O97467). The test can be described thus: ST_JUDE_LEISH: Cytotoxicity at 2uM final concentration against transgenic Leishmania Mexicana promastigotes LmPfHT that are glucose transport deficient and complemented with the Plasmodium falciparum hexose transporter. Activity is measured by DNA content using SYBR green in vitro.

Test [3] has as its target Glucose transporter (Leishmania mexicana) (UniProt O61059). The test can be described thus: ST_JUDE_LEISH: Cytotoxicity at 2uM final concentration against transgenic Leishmania Mexicana promastigotes LmGT2 that are glucose transport deficient and complemented with the L. Mexicana glucose transporter 2. Activity is measured by DNA content using SYBR green in vitro.

Solute carrier family 2, facilitated glucose transporter member 1 (Homo sapiens), sequence (P11166 whole entry): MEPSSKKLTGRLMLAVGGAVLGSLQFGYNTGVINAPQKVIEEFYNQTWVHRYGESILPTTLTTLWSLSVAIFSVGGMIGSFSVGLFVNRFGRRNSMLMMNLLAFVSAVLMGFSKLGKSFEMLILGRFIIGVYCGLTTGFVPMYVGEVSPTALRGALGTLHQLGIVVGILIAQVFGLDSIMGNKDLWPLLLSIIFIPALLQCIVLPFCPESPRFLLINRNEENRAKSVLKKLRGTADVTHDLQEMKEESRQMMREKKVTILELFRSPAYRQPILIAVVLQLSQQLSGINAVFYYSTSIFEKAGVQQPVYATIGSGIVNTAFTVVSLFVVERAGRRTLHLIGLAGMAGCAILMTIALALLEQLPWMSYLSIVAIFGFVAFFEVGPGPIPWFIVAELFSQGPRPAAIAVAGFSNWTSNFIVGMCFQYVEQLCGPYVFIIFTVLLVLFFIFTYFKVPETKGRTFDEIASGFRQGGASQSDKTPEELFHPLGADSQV

What is called inhibition is the drop in the measured response relative to a control, in per cent. For `Nc1nc(N)c2c(Cc3ccccc3)cccc2n1`, the inhibition in test [1] was 0.09%; in test [2], 4.13%; in test [3], 2.02%.

Regarding `c1cc2[nH]c(CCCc3nc4cc(C5=N[C@H]6CCCC[C@H]6N5)ccc4[nH]3)nc2cc1C1=N[C@@H]2CCCC[C@@H]2N1`, the inhibition stood at 0.97% in test [1], 1.75% in test [2] and 0.34% in test [3].

As for `C(=NN=c1cc[nH]c2ccccc12)c1ccncc1`, the inhibition in test [1] amounted to 3.99%; in test [2], 4.32%; in test [3] it was 3.95%.

For the compound `CCc1ccc(NC(=O)c2ccc(CN3CCCN(CC4CCCCC4)CC3)cc2)cc1`, the results for the inhibition in test [1], in test [2] and in test [3] were 7.57%, 10.3% and 7.64%, respectively.

Take `COc1cc(CN2CCC(NC(=O)[C@H](Cc3ccccc3)NC(=O)Nc3ccc(Oc4ccccc4)cc3)C2)ccc1O` (some centres undefined): the figures for the inhibition in test [1], in test [2] and in test [3] were 0.58%, 1.77% and -3.37%, respectively.

Turning to `COc1ccccc1N1CCN(c2cccc(F)c2C#N)CC1`, the inhibition in test [1] worked out at 8.24%; in test [2] it was 6.93%; in test [3], 6.12%.

For the compound `Cc1ccc2c(=NN=Cc3cccc(Cl)c3)cc(C)[nH]c2c1`, the inhibition worked out at 0.92% in test [1], 0.93% in test [2] and 1.04% in test [3].

Turning to `O=C1C[C@@H]([S+]([O-])Cc2nccs2)N1CCOCCCCCCc1ccc(Cl)cc1` (some centres undefined), the inhibition in test [1] stood at 9.09%; in test [2], 8.24%; in test [3] it was 9.2%.

For the compound `CC(=O)Nc1cccc(CN(Cc2ccc(-c3ccc(CNCc4cccnc4)cn3)cc2)C(=O)Cc2cccnc2)c1`, the results for the inhibition in test [1], in test [2] and in test [3] were 14.6%, 10.7% and 14%, respectively.

As for `c1cc(-c2ccc(CN3CCN(c4ccncc4)CC3)cc2)cc(-c2nc3ccccc3[nH]2)c1`, the inhibition in test [1] stood at 1.81%; in test [2], 3.51%; in test [3] it was 2.1%.

On to `Cc1cc(N/N=C/c2ccccc2[N+](=O)[O-])c2ccccc2n1`, for which the results for the inhibition in test [1], in test [2] and in test [3] were 3.96%, 5.28% and 2.51%, respectively.

Turning to `CC1CCC(NCc2c(O)ccc3ccccc23)CC1` (centres undefined), the values for the inhibition in test [1], in test [2] and in test [3] were 2.01%, 1.89% and 2.46%, respectively.

On to `Cc1cccc2nc(-c3ccc(-c4cccc(NC(=O)c5cccc(C(N)=O)c5)c4)cc3)[nH]c12`, for which the inhibition worked out at 3.55% in test [1], 3.07% in test [2] and 2.8% in test [3].
